Laboratory results: PubChem BioAssay (EPA / NIEHS)
Inconclusive results are not listed. Calls of active or inactive are those of the source. Rule for the calls: active = hit-call score of the fitted dose curve at least 0.9, where 1 is the maximum; inconclusive = response in the unintended direction; inactive = score below 0.9.

How the values were obtained:
[1] = Tanguay_ZF_120hpf_SNOU_legacy: (Legacy) Oregon State University Tanguay Lab 120 Hour Post-fertilization zebrafish Assay for Snout Malformation (AID 2283637)
How it was run: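 Tropical 5D wild-type zebrafish embryos, dechorionated with pronase at 4 hpf, were exposed singly from 6 hpf to 120 hpf statically at 28C in 0.64% DMSO. Snout malformation was scored present/absent by brightfield microscopy, fitted against DMSO.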

[2] = Tanguay_ZF_120hpf_JAW_legacy: (Legacy) Oregon State University Tanguay Lab 120 Hour Post-fertilization zebrafish Assay for Jaw Malformation (AID 2283638)
How it was run: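 Dechorionated Tropical 5D wild-type zebrafish embryos, one per well, exposed statically from 6 hpf to 120 hpf at 28C in 0.64% DMSO. Jaw malformation was scored by brightfield microscopy as present or absent. It was not scored in dead embryos.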

[3] = Tanguay_ZF_120hpf_OTIC_legacy: (Legacy) Oregon State University Tanguay Lab 120 Hour Post-fertilization zebrafish Assay for Otic Vesicle Malformation (AID 2283639)
How it was run: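 Otic vesicle malformation is read as a yes/no morphology call at 120 hpf. Exposure is static at 28C with 0.64% (vol/vol) DMSO; embryos that die are excluded from non-mortality endpoints.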

[4] = Tanguay_ZF_120hpf_PE_legacy: (Legacy) Oregon State University Tanguay Lab 120 Hour Post-fertilization zebrafish Assay for Pericardial Edema (AID 2283640)
How it was run: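 Tropical 5D wild-type zebrafish embryos were statically exposed until 120 hpf at 28C, with 0.64% DMSO final. Pericardial edema was scored by brightfield as present or absent; endpoints were not scored in dead embryos.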

[5] = Tanguay_ZF_120hpf_BRAI_legacy: (Legacy) Oregon State University Tanguay Lab 120 Hour Post-fertilization zebrafish Assay for Brain Malformation (AID 2283641)
How it was run: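 Tropical 5D wild-type zebrafish embryos exposed statically until 120 hpf at 28C, 0.64% DMSO final, sealed and dark. Brain malformation scored present/absent by brightfield at 120 hpf; dead embryos excluded. Trimethyltin chloride 5uM positive control.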

[6] = Tanguay_ZF_120hpf_SOMI_legacy: (Legacy) Oregon State University Tanguay Lab 120 Hour Post-fertilization zebrafish Assay for Somite Malformation (AID 2283647)
How it was run: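 Dechorionated Tropical 5D wild-type zebrafish embryos, one per well from 6 hpf, statically exposed at 28C to 120 hpf in 0.64% DMSO; somite malformation scored present/absent by brightfield; trimethyltin 5 uM positive control; dead embryos not scored.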

[7] = Tanguay_ZF_120hpf_PFIN_legacy: (Legacy) Oregon State University Tanguay Lab 120 Hour Post-fertilization zebrafish Assay for Pectoral Fin Malformation (AID 2283648);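 note: each larva judged yes or no for fin defect by brightfield with dead larvae skipped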
How it was run: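 Tropical 5D wild-type embryos, dechorionated with pronase at 4 hpf, were placed singly in wells at 6 hpf and statically exposed until 120 hpf at 28C, sealed and dark, with 0.64% (vol/vol) final DMSO; pectoral fin malformation scored present/absent.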

[8] = Tanguay_ZF_120hpf_CFIN_legacy: (Legacy) Oregon State University Tanguay Lab 120 Hour Post-fertilization zebrafish Assay for Caudal Fin Malformation (AID 2283649)
How it was run: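 Dechorionated Tropical 5D wild-type embryos, one per well from 6 hpf, static exposure to 120 hpf at 28C in 0.64% DMSO. Caudal fin malformation scored by brightfield as present/absent; not scored in dead embryos.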

[9] = Tanguay_ZF_120hpf_PIG_legacy: (Legacy) Oregon State University Tanguay Lab 120 Hour Post-fertilization zebrafish Assay for Pigmentation Malformation (AID 2283650)
How it was run: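 Tropical 5D wild-type zebrafish embryos, dechorionated with pronase at 4 hpf, were exposed singly from 6 hpf to 120 hpf statically at 28C in sealed, dark plates with 0.64% DMSO; pigmentation scored present/absent by brightfield microscopy, fitted against DMSO.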

[10] = Tanguay_ZF_120hpf_EYE_legacy: (Legacy) Oregon State University Tanguay Lab 120 Hour Post-fertilization zebrafish Assay for Eye Malformation (AID 2283636);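 note: binary presence or absence of eye malformation scored by brightfield in 120 hpf larvae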
How it was run: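 Dechorionated wild-type Tropical 5D zebrafish embryos were exposed statically from 6 hpf, one per well, to 120 hpf at 28C in sealed, foil-covered plates with 0.64% DMSO. Eye malformation was scored present/absent by brightfield microscopy against DMSO controls.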

Measured: outcome

Cc1ccc([N+](=O)[O-])cc1N
inactive: [1] | [2] | [3] | [4] | [5] | [6] | [7] | [8] | [9]

C1CNCCN1
inactive: [10] | [1] | [2] | [3] | [4] | [5] | [6] | [7] | [8] | [9]

Nc1ccc(C(=O)O)cc1
inactive: [1] | [2] | [3] | [4] | [6] | [7] | [8] | [9]
